PubChem BioAssay (NCATS)
Inconclusive results are not listed. Activity calls are given as the source filed them. Calls come from the whole dose curve; as a rule, active = well fitted curve in the direction sought with a large enough effect; inconclusive = small, poorly fitted or top-dose-only effect, or another doubt; inactive = no such curve, though single readings can be large; an effect the other way counts as inactive or inconclusive.

Legend:
[1] = qHTS of pediatric cancer cell lines to identify multiple opportunities for drug repurposing: Primary screen for Rh30 cells (AID 1347107); note: nearly all actives have a fitted effect of over 75% in size
Procedure, shortened: (§1)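 Viability after 48 h compound treatment at 37C, 500-1,000 cells/well, read as ATP luminescence with CellTiter-Glo. Primary screens used 11-point (MIPE, 0.78 nM-46 µM) or 8-point (NPC, 0.59 nM-46 µM) final concentrations; follow-up screens used 11-point dilutions.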

[2] = qHTS of pediatric cancer cell lines to identify multiple opportunities for drug repurposing: Primary screen for Rh41 cells (AID 1347108); note: nearly all actives have a fitted effect of over 70% in size
Procedure, shortened: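 Primary screen of approved and investigational compounds on cells in growth media at 37 degrees C, 5% CO2. MIPE set at 11-point and NPC set at 8-point dilutions; viability scored by ATP-based luminescence at 48 hours.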

[3] = qHTS of pediatric cancer cell lines to identify multiple opportunities for drug repurposing: Confirmatory screen for A673 cells (AID 1347110); note: nearly all actives have a fitted effect of over 65% in size
Procedure, shortened: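 A673 cells at 500-1,000 cells/well were dosed 5 h after plating, in dilution series up to 46 uM final; primary runs used 8 or 11 points and confirmatory runs used 11 points. Viability was read by CellTiter-Glo luminescence after 48 h, against DMSO and 2.3 uM bortezomib controls.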

[4] = qHTS of pediatric cancer cell lines to identify multiple opportunities for drug repurposing: Confirmatory screen for SK-N-MC cells (AID 1347111);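 note: cells exposed to compound for 48 h before the readout; nearly all actives have a fitted effect of over 70% in size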
Procedure, shortened: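 SK-N-MC cells at 500-1,000 cells/well in growth media were pre-incubated 5 h, then exposed to compounds at 11-point dilutions for 48 h at 37 degrees C, 5% CO2. Viability was read as CellTiter-Glo luminescence.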

[5] = qHTS of pediatric cancer cell lines to identify multiple opportunities for drug repurposing: Confirmatory screen for BT-12 cells (AID 1347112); note: nearly all actives have a fitted effect of over 55% in size
Procedure, shortened: as §1

[6] = qHTS of pediatric cancer cell lines to identify multiple opportunities for drug repurposing: Confirmatory screen for DAOY cells (AID 1347114); note: nearly all actives have a fitted effect of over 65% in size
Procedure, shortened: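 Viability measured as metabolically active cells via CellTiter-Glo luminescence following 48 hours of compound exposure, 11-point dilutions in confirmatory testing. 500-1,000 cells/well plated 5 hours before dosing; controls were DMSO and 2.3 µM bortezomib.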

[7] = qHTS of pediatric cancer cell lines to identify multiple opportunities for drug repurposing: Confirmatory screen for NB1643 cells (AID 1347109); note: nearly all actives have a fitted effect of over 45% in size
Procedure, shortened: as §1

[8] = qHTS of pediatric cancer cell lines to identify multiple opportunities for drug repurposing: Confirmatory screen for LAN-5 cells (AID 1347113); note: nearly all actives have a fitted effect of over 65% in size
Procedure, shortened: as §1

Measured: Potency
Potency is the fitted concentration of half-maximal effect.

COc1ccc(F)c(F)c1C(=O)c1cnc(NC2CCN(S(C)(=O)=O)CC2)nc1N
active: [2] 7.43 µM | [3] 2.93 µM | [4] 1.31 µM | [5] 3.69 µM | [6] 8.27 µM
inactive: [1]

Cc1[nH]nc2ccc(-c3cncc(OC[C@@H](N)Cc4ccccc4)c3)cc12
inactive: [1]
active: [2] 4.69 µM | [7] 1.17 µM | [3] 1.51 µM | [4] 2.33 µM | [5] 9.27 µM | [8] 3.29 µM | [6] 4.27 µM

O=C(CCCCCCC(=O)Nc1ccc([C@H]2O[C@@H](CSc3nc(-c4ccccc4)c(-c4ccccc4)o3)C[C@@H](c3ccc(CO)cc3)O2)cc1)NO
active: [1] 14.8 µM | [2] 9.35 µM
